Bioassay records deposited in PubChem by National Center for Advancing Translational Sciences (NCATS).
The full list was thinned out, with hits kept by preference.
Pf Dd2 inh – Plasmodium falciparum Dd2 growth inhibition | AID 1347417 | 120,000 compounds, 4.3% hits | P. falciparum Dd2 growth, SYBR Green, 72 h | Potency, µM (series often up to 28.9 µM), hits mostly inhibitors; active = well fitted inhibition curve with a large enough effect; also: nearly all actives have a fitted effect of over 65% in size
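Readout: SYBR Green fluorescence, 485 nm excitation, 535 nm emission, after ~16 h lysis at 37C. Before that, Dd2-infected red cells (2.5% hematocrit) grew 72 h with compound, 29 uM top final concentration.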
Numbers stand for hits; n = inactive; [ ] = remark or other dose.

SMILES	Pf Dd2 inh
CC(=O)Nc1cccc(-c2nc(-c3c(C)noc3C)cc3cc(CO)oc23)c1	n
COc1ccc(-n2c3c(cc(-c4nc(-c5ccc(Cl)cc5)cs4)c2=O)C(=O)CC(C)(C)C3)cc1Cl	n
Cc1ncccc1C(=O)N1CCC(N2C(=O)CCC2C(=O)NCc2ccccc2)CC1 (stereo not given)	n
CC(C)NC(=O)c1ccc2c(c1)C1(CCN(CC3CC3)C1)CN2Cc1ccccc1 (stereo not given)	n
Cc1ccc(CN2CCn3nnc(CCC(=O)NCc4ccccc4)c3C2)o1	n
COc1cccc(CN2CC[C@H]3COC(=O)N3c3cc(F)ccc3C2)c1	n
CS(=O)(=O)N1CCC(C2CCN(C(=O)C3CC=CC3)C2)CC1 (stereo not given)	n
Cc1cc(C)c(CNC(=O)c2cc(-c3cccnc3)cc3c2OCCN3C)c(=O)[nH]1	n
COC[C@@H]1CN(C(=O)CC2=CCCCC2)C[C@H]1c1ccccn1	n
CN(CC(O)COc1cccc(CNCCOc2ccccc2)c1)C1CCCCC1 (stereo not given)	4.47µM
CC1=C[C@@H](CNC(=O)CN(C)C)[C@H](C(C)C)C[C@H]1Cc1nc2ccccc2[nH]1	n
CN1CCCCCC(O)c2cc(C(=O)NCc3nc4ccccc4n3C)ccc21 (stereo not given)	n
O=C(Nc1cccc(F)c1)C1CCN(S(=O)(=O)c2ccc3[nH]c4c(c3c2)CCCCC4)CC1	11µM
CCn1ccc(C(=O)NCC2Cn3cccc3C(=O)N2CC(C)C)n1 (stereo not given)	n
O=S(=O)(Cc1ccccc1F)N1CCC(c2noc(-c3ccncc3)n2)C1 (stereo not given)	n[5.79 µM]
Cc1ccc2onc(CC(=O)Nc3cccc(C(F)(F)F)c3)c2c1	11µM
O=C(O)Cn1ccc2cc(OCC3CCN(C(=O)C4CCCC4)CC3)cnc21	n
O=C(COc1ccc(-c2nnc3n2CCCC3)cc1)NCc1ccc2c(c1)OCO2	10µM
COc1ccc(CC(=O)N2C[C@@H](CO)[C@H](c3ccncc3)C2)cc1	n
COc1ccc(NC(=O)CSc2nncn3c2cc2oc(C)cc23)cc1OC	n
Cc1c(Cl)cccc1-n1ncc(C(=O)Nc2ccc(F)cc2F)c1C1CCN(C(=O)OC(C)(C)C)CC1	n
O=C(Cc1cccc(F)c1)N1CCN(c2cc(-c3cccs3)[nH]n2)CC1	n
CCOCC(=O)N[C@@H]1CN(Cc2ccccc2)C[C@H]1CN(C)C	n
CC(=O)N1C[C@@H](CN(C)C)[C@H](NS(=O)(=O)c2cccc(C#N)c2)C1	n
CC(C)N1C(=O)CO[C@H](c2ccc(NC(=O)c3cnccn3)cc2)[C@H]1CO	n
SMILES	Pf Dd2 inh
COc1ccc(C(=O)N[C@@H]2CCC[C@@H]2C(=O)NCCCn2cccn2)cc1	n
Cc1cccc(CNC(=O)c2c(C)noc2-c2ccc(OC(F)(F)F)cc2)c1	n
COC[C@H]1CCCN1[C@@H]1[C@H](O)[C@H](CO)O[C@@H]1CN(Cc1cccc(Cl)c1)Cc1cccc(Cl)c1	0.71µM
Cc1cccc(-c2nc3cc(C)ccc3cc2CN2CCN(CCCO)CC2)c1	n
Cc1cccc(OCC(=O)Nc2c(C(=O)Nc3ccc(F)cc3)oc3ccccc23)c1	n
COc1cccn(CC(=O)N(C)CCn2nc(C)cc2C)c1=O	n
COc1ncccc1-c1ncc2c(n1)OCCN(c1cccc(C(F)(F)F)c1)C2=O	n
CCOc1ccc(C(O)Cn2ccn3nc(-c4ccccc4C)cc3c2=O)cc1 (stereo not given)	13µM
Cn1cnnc1C1CCN(C(=O)C2CCCN(C(N)=O)C2)CC1 (stereo not given)	n
Fc1ccc(/C=C/CN2CCC(n3cc(C4CCCC4)nn3)CC2)cc1	n
CCOc1cc(-c2cc(C(=O)O)c3c(-c4ccccc4)[nH]nc3n2)ccc1O	n
Cc1cccc(C(=O)N2CCOC(CCCc3ccccc3)C2)n1 (stereo not given)	n
COc1ccc(Cn2c(CCC(=O)Nc3cc(C)cc(C)c3)nc3cccnc32)cc1	n
COc1ccc(C2(C(=O)NCCC3CCN(C(=O)Nc4ccc(C)cc4)CC3)CC2)cc1	n
OCCC1CN(c2cc(C(F)(F)F)ccn2)CCN1CC1CCCCC1 (stereo not given)	13µM
Cc1cn2nnc(C(=O)NC3CCCCCC3)c2c(=O)[nH]1	n
CC[C@@]1(O)CCN(C(=O)CCn2nc(C)c(C(C)=O)c2C)C[C@H]1O	n
CC(=O)N1CCC2(CC1)C(=O)NN=C2c1ccccn1	n
CCCCNC(=O)CCC(=O)NNc1nc2ccccc2c2nc(-c3ccccc3)nn12	n
CCOc1ccc(C2C(C(=O)Nc3ccccc3OC)=C(C)Nc3c(C(=O)Nc4cccc(C)c4)cnn32)cc1 (stereo not given)	4µM
COC(=O)[C@@H]1Cc2c([nH]c3ccccc23)[C@H]2C[C@H](N3CCCCC3)C[C@@H](c3ccccc3F)N21	1.4µM
Cc1nn(-c2ccc(C(F)(F)F)cc2)c(C)c1[C@@H]1C=C[C@@H](NC(=O)c2cccs2)C1	2.8µM
CCOc1ccc(-c2cc3c(=O)n(CCNC(=O)c4ccc(Cl)cc4)ccn3n2)cc1	n
CCCN1CCN(c2cc3c(cc2F)c(=O)c(S(=O)(=O)c2ccc(Cl)cc2)cn3C)CC1	10µM
CN1CCN(c2ccc(C(=O)N3CCC(n4cnnc4)CC3)cc2)CC1	n
SMILES	Pf Dd2 inh
CCN1CCCC2(Cc3ccccc3CN(C(=O)c3ccccc3)C2)C1 (stereo not given)	10µM
O=C(Nc1ccc([C@@H](O)[C@H]2COCC(=O)N2Cc2ccc(F)cc2)cc1)c1ccccc1	n
CC(C)CC(=O)N1CCCN(S(=O)(=O)c2ccccc2)CCC(=O)NCC1	n
O=C(C1CCCC1)N1CC2(CCN(CC3CCCCC3)C2)Cc2ccccc21 (stereo not given)	11.2µM
COCC(=O)N1CCN2C(=O)N(CC(N)=O)C(=O)[C@@H]2C1	n
Cc1cc(C(=O)N[C@@H]2CCOC[C@H]2OCC(=O)O)sc1-c1ccccc1	n
C#CCOc1ccc(-c2nnc(Nc3cccc(C)c3)c3ccccc23)cc1	n
O=C(CCCc1ccccc1)NCc1nnc2c(-c3nc(C4CC4)no3)cccn12	n
Cc1ccc(Cl)cc1N1CCN(C(=O)CCSCc2ccccc2F)CC1	n
Cc1ccc(-c2ccc3nnc(CNC(=O)c4ccn[nH]4)n3n2)cc1	n
CCn1ccn2c(-c3ccccc3)nc(C)c2c1=O	n
Cc1cnc(C(=O)NC2C[C@H]3CC[C@@H](C2)N3C(=O)c2cccs2)cn1 (stereo not given in full)	n
O=C(Nc1cccc(C(F)(F)F)c1)O[C@@H]1CO[C@H]2[C@@H]1OC[C@@H]2n1cc(-c2ccccn2)nn1	10µM
O=C(N[C@H]1CCN2C(=O)c3cc(-c4ccccc4F)ccc3NC(=O)[C@H]12)c1cnccn1	5.6µM
Cc1nc(CN(C)C(=O)c2cc(Cn3c(C)nc4ccccc43)on2)cs1	n
CCCN(CCC)C(=O)C1CCCN(c2ncnc3onc(-c4ccc(F)cc4)c23)C1 (stereo not given)	n
COc1ccc(-c2ccc(NS(=O)(=O)c3ccccc3)cc2)nn1	n
CC(=O)N1CCN(c2cc(-c3noc([C@@H]4CCCN4Cc4ccc(CO)o4)n3)ccn2)CC1	n
Cc1ccc(NC(=O)N2CCC(CCNC(=O)c3n[nH]c4ccccc34)CC2)cc1F	4µM
O=C(C[C@@H]1O[C@H](CNC(=O)c2ccccc2)[C@@H](O)[C@H]1O)NC1CC1	n
Cn1nc(C2CCNC2)c2c(C(=O)NCc3ccc(F)cc3)cc(C3CC3)nc21 (stereo not given)	n
CCc1nc(C)ccc1OCC(=O)N1Cc2[nH]cnc2CC1C(=O)O (stereo not given)	n
Cc1noc([C@@H]2C[C@H](NS(=O)(=O)c3cccc4cccnc34)CN2C)n1	n
CC(=O)NC[C@@H]1C=C(C)[C@H](CC(=O)N2CCN(C(C)=O)CC2)C[C@H]1C(C)C	n
CCOC(=O)c1cccc(NC(=O)c2cc3c(-c4cccc(OC)c4)nn(C)c3s2)c1	n
CCCNC(=O)N1CCCC(c2nn[nH]n2)C1 (stereo not given)	n
Cc1ccc(CCNC(=O)c2ccc3c(c2)N(Cc2cccc(C)c2)C(=O)c2ccccc2S3(=O)=O)cc1	n
